Results as given in PubChem BioAssay AID504861 (Broad Institute, 2011).
Out of some 1,200 compounds screened, about 290 (24%) were called active. About 3% were inconclusive and are not listed.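 How the source made its calls: active means compounds lowering cell viability signal with fitted half-maximal concentration at most ten times their highest tested concentration; inconclusive means flat fit with 30 to 70% signal loss, or poor fit; inactive means the rest.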 These entries were drawn from the full list. Measured potencies and affinities stand elsewhere.

assay: HEK293T cell viability reduction, dose response, cytotoxicity control for LMP1 NF-kB inhibitor project, CellTiter-Glo luminescence, cherry-picks (AID 504861); conditions: CellTiter-Glo ATP luminescence, 48 h; series mostly up to 26 µM

Row | Compound | outcome
1 | O=C(Cn1nc(C(F)(F)F)c2c1CCC2)NC1CCCCC1 | inactive
2 | O=[N+]([O-])c1cc(/C=N\O)ccc1Oc1ccc(F)cc1 | inactive
3 | O=C(NNC(=S)Nc1ccc(Cl)c(Cl)c1)c1ccccn1 | inactive
4 | COc1cc2cc(C(=O)Nc3ccc4c(c3)OCCO4)[nH]c2cc1OC | inactive
5 | CC(=O)Nc1ccc(NC(=O)C(c2ccccc2)c2ccccc2)cc1 | inactive
6 | COCCCn1cnnc1SCC(=O)Nc1ccc(S(=O)(=O)N2CCCC2)cc1 | inactive
7 | CC1CCN(C(=O)/C(=C\c2cccs2)NC(=O)c2ccccc2)CC1 | inactive
8 | COc1ccc(C=C2OC(=O)C(C(C)=O)=C2O)cc1 | inactive
9 | Cc1cc(C(=O)CN2C(=O)c3ccccc3C2=O)c(C)n1Cc1cccs1 | inactive
10 | Cc1cccc(C)c1NC(=O)CN(C)CC(=O)Nc1ccccc1Oc1ccccc1 | inactive
11 | COCCn1c(SCC(=O)NCc2ccco2)nnc1-c1c[nH]c2ccccc12 | inactive
12 | c1ccc(OCCSc2nnc3sc4ccccc4n23)cc1 | inactive
13 | CC(C)Oc1ccc(C2CC(=O)NC2=O)cc1 (stereo not drawn) | inactive
14 | COCC(=O)N(C)c1nnc(-c2ccccn2)s1 | inactive
15 | CCOC(=O)c1c2c(n(C)c1C)C(=O)C(=O)c1ccc(Br)cc1-2 | inactive
16 | CCOC(=O)N1CCC(n2c(=S)[nH]c3ccccc3c2=O)CC1 | inactive
17 | N#CC(C#N)c1ccnc2ccccc12 | inactive
18 | O=C(O)/C=C/c1ccc(Cn2ccnc2)cc1 | inactive
19 | Cc1ccc(C(=O)Nc2cccc(C(F)(F)F)c2)cc1Nc1ncnc2nc[nH]c12 | inactive
20 | CCN1CCN(Cc2ccc(NC(=O)c3ccc(C)c(NC(=O)c4cccc5[nH]ccc45)c3)cc2C(F)(F)F)CC1 | inactive
21 | CCN1CCN(Cc2ccc(NC(=O)c3ccc(C)c(NC(=O)c4ccno4)c3)cc2C(F)(F)F)CC1 | inactive
22 | CCN1CCN(Cc2ccc(NC(=O)c3ccc(C)c(NC(=O)c4nccn4C)c3)cc2C(F)(F)F)CC1 | inactive

Row | Compound | outcome
23 | CCN1CCN(Cc2ccc(NC(=O)c3ccc(C)c(NC(=O)N4CCNC4=O)c3)cc2C(F)(F)F)CC1 | inactive
24 | Cc1ccc(C(=O)Nc2cccc(C(F)(F)F)c2)cc1NC(=O)c1ccno1 | inactive
25 | COc1cccc(CC(=O)NNC(=O)c2ccc3c(c2)OCO3)c1 | inactive
26 | COC(=O)c1c(O)ccc(Oc2ccccc2)c1C(=O)OC | inactive
27 | CCC(=O)NC(=S)Nc1ccccc1C(F)(F)F | inactive
28 | N#CC1=C(N)N2C(=C(C#N)C1c1cccc(Br)c1)Nc1ccccc12 (stereo not drawn) | inactive
29 | C[C@@H](C(=O)Nc1ccc2c(c1)OCCO2)n1c(=O)[nH]c2ccccc2c1=O | inactive
30 | Cc1nnc(SCC(=O)N2CCC(c3noc4ccc(F)cc34)CC2)s1 | inactive
31 | S=C1SCN(Cc2ccco2)CN1Cc1ccco1 | inactive
32 | O=C(CN(Cc1cccs1)C(=O)CNS(=O)(=O)c1ccccc1)NCc1ccco1 | inactive
33 | COC(=O)c1ccc2nc(-c3cccc(N)c3)cn2c1 | inactive
34 | Cc1ccc(S(=O)(=O)N2CCN(C(=O)CSc3nnnn3C)C2)cc1 | inactive
35 | O=C(O)C1CC(=O)N(c2ccc(Br)cc2)C1 (stereo not drawn) | inactive
36 | CCOc1ccc(C(=O)NC(=S)N(Cc2ccccc2)Cc2ccccc2)cc1 | inactive
37 | COCCn1c(C)cc(C(=O)COc2ccc(C)nc2[N+](=O)[O-])c1C | inactive
38 | C=CCN(c1ccc(C(=O)Nc2ccc3c(c2)n(C)c(=O)n3C)cc1)S(C)(=O)=O | inactive
39 | CC(C)N1CCN(c2ccc(OC[C@H]3CO[C@](Cn4cncn4)(c4ccc(Cl)cc4Cl)O3)cc2)CC1 | inactive
40 | CC(C)Oc1ccc(C(=O)Nc2nnc(SCC(=O)N3CCOCC3)s2)cc1 | inactive
41 | CCOc1ccc(N/C=C/C(=O)c2ccccc2)cc1 | inactive
42 | Clc1cccc(CN2CCCCCC2)c1 | inactive
43 | CC(=O)c1ccc(N2CCN(c3ccnc4cc(Cl)ccc34)CC2)cc1 | inactive
44 | c1ccc(C2c3[nH]c4ccccc4c3CCN2Cc2cccn2-c2ccccn2)nc1 (stereo not drawn) | inactive

Row | Compound | outcome
45 | Cn1c(=O)c2ncn(CC(=O)O)c2n(C)c1=O | inactive
46 | Cc1cc(C)c(S(=O)(=O)Nc2nnc(CC(C)C)s2)c(C)c1 | inactive
47 | CCn1c(=O)c2c(cnn2C)c2ccccc21 | inactive
48 | COc1cc(Cl)cc(C(c2c(C(=O)O)[nH]c3ccccc23)c2c(C(=O)O)[nH]c3ccccc23)c1O | inactive
49 | O=C1CC(c2ccccc2)Oc2ccccc21 (stereo not drawn) | inactive
50 | CCOC(=O)c1c(NC(=O)C2C3CCC(O3)C2C(=O)O)sc(C)c1-c1ccc(F)cc1 (stereo not drawn) | inactive
51 | Cc1nc2sc(C(N)=O)c(N)c2c2c1CCCC2 | inactive
52 | O=C(NC(Cc1c[nH]c2ccccc12)C(=O)Nc1ccc(F)c([N+](=O)[O-])c1)c1cccs1 (stereo not drawn) | inactive
53 | COCC(=O)N1CCC(Oc2ccc(C(=O)N3C[C@H]4CC[C@H]3C4)cc2)CC1 | inactive
54 | CC1=C(C(=O)OCc2ccc3c(c2)OCO3)C(c2ccc(Cl)cc2)NC(=O)N1 (stereo not drawn) | inactive
55 | COc1ccc(N2Cc3cccc(C(=O)NC(C)CCc4ccco4)c3C2=O)cc1 (stereo not drawn) | inactive
56 | COc1ccc(CCNC(=O)CSC(=O)c2ccccc2)cc1OC | inactive
57 | CCCN(CC1CC1)c1nc(C)nc(Nc2c(Cl)cc(Cl)cc2Cl)c1Cl | inactive
58 | CC(C)Nc1nnc(SCC(=O)c2c(N)n(Cc3ccccc3)c(=O)n(C)c2=O)s1 | inactive
59 | COc1cccc(C(=O)OCn2nnc3ccccc3c2=O)c1OC | inactive
60 | COc1ccc(C(=O)Nc2ccc(N3CCN(C(=O)c4ccccc4C)CC3)cc2)cc1 | inactive
61 | COc1ccc2sc3c(=O)[nH]c4ccccc4c3c2c1 | inactive
62 | CCOc1ccccc1C(=O)N[C@H](C(=O)OCc1cc([N+](=O)[O-])cc2c1OCOC2)C(C)C | inactive
63 | Cc1ccc(S(=O)(=O)N2CCCCC2)cc1NC(=O)CNc1ccccc1N1CCCC1=O | inactive
64 | O=C(c1ccc(Cl)cc1)N1CCN(CCOc2ccccc2)CC1 | inactive
65 | Cn1c(CC(=O)Nc2ccc(F)cc2)nnc1SCC(=O)Nc1nncs1 | inactive
66 | O=C(O)c1ccc(C=NNC(=O)c2cccc3ccccc23)cc1 | inactive

Row | Compound | outcome
67 | Cc1cccc(/C=N/NC(=O)CNc2cccc3ccccc23)n1 | inactive
68 | O=C(/C=C/Nc1cccc(C(F)(F)F)c1)C(F)(F)F | inactive
69 | O=C(CN1C(=O)c2ccccc2S1(=O)=O)c1ccccc1F | inactive
70 | COc1ccc(NC(=O)N(CCN2CCCC2)Cc2cc3cc(OC)c(OC)cc3[nH]c2=O)cc1 | inactive
71 | CC(C)CC1C(=O)N(Cc2cn(CC3CCCCC3)nn2)CCS(=O)(=O)N1Cc1ccc(-c2ccc(F)nc2)cc1 (stereo not drawn) | inactive
72 | Cc1ccc(C(=O)Nc2ccc3ncccc3c2)cc1 | inactive
73 | O=C(Nc1ccccn1)NC1CCCCC1 | inactive
74 | CCC(C)N1C(=O)CCC1C(=O)N1CCN(c2ccc(F)cc2)CC1 (stereo not drawn) | inactive
75 | c1cncc(CNc2ncnc3ccc(-c4ccoc4)cc23)c1 | inactive
76 | O=c1cc(-c2ccccc2)[nH]c2ccc(F)cc12 | inactive
77 | CCOc1ccc(OCc2cccc(C(=O)N3CCCC3)c2)cc1 | inactive
78 | COc1ccc(-c2ccc3c(c2)S(=O)(=O)c2cccc(C(=O)NCc4cc(C)oc4C(F)(F)F)c2C3=O)cc1OC | inactive
79 | COCCCNC(=O)CN1C(=O)COc2ccc(S(=O)(=O)N3CCOCC3)cc21 | inactive
80 | CN1CCc2cccc3c2C1Cc1ccc(O)c(O)c1-3 (stereo not drawn) | inactive
81 | CSc1ccccc1NC(=O)CN1CCCCC1C (stereo not drawn) | inactive
82 | COc1ccc2cc(-c3cc(C(=O)OCC(=O)Nc4c(C)n(C)n(-c5ccccc5)c4=O)c4ccccc4n3)ccc2c1 | inactive
83 | CCc1ccc(/C=C/C(=O)C2C(=O)c3ccccc3C2=O)cc1 | inactive
84 | N#CCCn1cc(C(=O)Nc2ccccn2)c(-c2ccccc2)n1 | inactive
85 | CC1=NN(C(N)=S)C(=O)C1N=Nc1cccc(C(=O)O)c1 (stereo not drawn) | inactive
86 | C[C@@]12C(=O)N(Cc3ccccc3)CC(=O)N1[C@H](/C=C/c1ccccc1)[C@@H]1C(=O)N(c3ccccc3)C(=O)[C@@H]12 | inactive
87 | COc1cc(OC)cc(C(=O)N[C@H](C(=O)OCC(=O)c2ccc(C)c([N+](=O)[O-])c2)C(C)C)c1 | inactive
88 | Clc1ccc(-n2ncc3c(N4CCCC4)ncnc32)cc1 | inactive

Row | Compound | outcome
89 | COc1cc(CC(=O)N(c2ccccc2)c2nc(C)cs2)cc(OC)c1OC | inactive
90 | Cc1nc2sc(-c3ccccc3)cc2c(=O)n1N | inactive
91 | COCCN1CSC(=S)N(Cc2ccco2)C1 | inactive
92 | O=C(Nc1ccc(Cl)cc1)Nc1nnc(CSCc2ccc(Cl)cc2)s1 | inactive
93 | COc1cc(NCCCCCCN)c2ncccc2c1OC | inactive
94 | COc1cccc(/C=N\NC(=O)c2ccc(C)nc2)c1 | inactive
95 | O=C(C=C1SCCS1)/C=C/c1ccco1 | inactive
96 | COc1cccc(C(=O)CC(=O)C(=O)Nc2ccc(C)cc2Cl)c1 | inactive
97 | CCSC1=C(C#N)C(c2ccc(C)o2)CC(=O)N1 (stereo not drawn) | inactive
98 | Cc1cc(=O)[nH]c(N/N=C/c2ccc(C)o2)n1 | inactive
99 | CCCC(=O)NCCCc1nc2ccccc2[nH]1 | inactive
100 | Cc1cc(N=Cc2c(O)ccc3cc(Br)ccc23)no1 | inactive
101 | CCOc1ccc(/C=N/Nc2cc(N3CCOCC3)ncn2)c(O)c1 | inactive
102 | COc1ccc(NC(=O)c2cc3ccccc3oc2=O)cc1 | inactive
103 | O=C1c2ccccc2C(Nc2cccnc2)N1Cc1ccccc1 (stereo not drawn) | inactive
104 | C[C@H](CO)N1C[C@H](C)[C@@H](CN(C)C(=O)NC2CCCCC2)Oc2c(NS(=O)(=O)c3cn(C)cn3)cccc2C1=O | inactive
105 | COc1ccc(C(c2sc3nc(C)nn3c2O)N2CCC(C(N)=O)CC2)cc1OC (stereo not drawn) | inactive
106 | CCCN(CCC)c1ncnc2nc[nH]c12 | inactive
107 | Cc1ccc(-n2nc(C(=O)NCc3ccc(C)o3)c3c4ccccc4n(C)c3c2=O)cc1 | inactive
108 | Cc1ccc(-c2nnn(CC(=O)N(Cc3ccco3)C(C(=O)NC(C)(C)C)c3ccncc3)n2)o1 (stereo not drawn) | inactive
